In PubChem BioAssay (Tox21):
Results filed as inconclusive are left out. The source made the active and inactive calls. Unless noted, calls come from the whole dose curve; as a rule, active = well fitted curve in the direction sought with a large enough effect in the repeat runs; inconclusive = weak or mixed curves; inactive = no such curve, though single readings can be large; an effect the other way counts as inactive or inconclusive.

Legend:
[1] = qHTS assay for small molecule agonists of the p53 signaling pathway (AID 651631; calls by dose curve; note: nearly all actives have a fitted effect of over 15% in size; note: potency is the fitted concentration of half-maximal effect)
Procedure, shortened: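 Read-out is beta-lactamase FRET fluorescence measured 2 h after substrate addition at room temperature, in HCT-116 cells with a p53 response element-driven reporter exposed to compounds for 16 h at 37 °C.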

[2] = qHTS assay for small molecules that induce genotoxicity in human embryonic kidney cells expressing luciferase-tagged ATAD5 (AID 651632); note: nearly all actives have a fitted effect of over 15% in size; note: potency is the fitted concentration of half-maximal effect
Procedure, shortened: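 Concentration-response screen for ATAD5 upregulation in HEK293T luciferase reporter cells; 16 hr treatment at 37C, then luminescence after 30 min with Amplite at room temperature.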

[3] = qHTS assay for small molecule agonists of the p53 signaling pathway - cell viability (AID 651633; calls by dose curve; note: nearly all actives have a fitted effect of over 30% in size; note: potency is the fitted concentration of half-maximal effect)
Procedure, shortened: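 Viability counter-read: CellTiter-Glo luminescence (30 min, room temperature) in the same p53RE-bla plates. These plates had been exposed to compounds for 16 h at 37 C.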

[4] = qHTS assay for small molecules that induce genotoxicity in human embryonic kidney cells expressing luciferase-tagged ATAD5 - cell viability (AID 651634; calls by dose curve; note: nearly all actives have a fitted effect of over 25% in size; note: potency is the fitted concentration of half-maximal effect)
Procedure, shortened: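 15.5 hr compound or vehicle exposure of HEK293T cells expressing luciferase-tagged ATAD5 at 37C; live-cell protease activity is read by fluorescence after 30 min of CellTiter-Fluor.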

[5] = qHTS assay for small molecule disruptors of the mitochondrial membrane potential - cell viability (AID 720634; calls by dose curve;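 note: human HepG2 liver cancer cells; series mostly up to about 83 µM; nearly all actives have a fitted effect of over 20% in size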)
Procedure, shortened: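 In this qHTS format, HepG2 cells plated overnight were pinned with compound, incubated 1 hr, and assayed for ATP luminescence with CellTiter-Glo after m-MPI dye addition.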

[6] = qHTS assay to test for compound auto fluorescence at 590 nm (red) in HepG2 cells (AID 720674)
Procedure, shortened: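 Red autofluorescence (Ex/Em 540/590 nm, Rose Bengal sodium equivalents) was measured in HepG2 cells, 2,000 per well in MEM plus 10% FBS, plated overnight at 37 C. Readings were taken 1 hr after adding 23 nL compound or DMSO, at 37 C and 5% CO2.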

[7] = qHTS assay to test for compound auto fluorescence at 535 nm (green) in HepG2 cells (AID 720675)
[8] = qHTS assay to test for compound auto fluorescence at 460 nm (blue) in HEK293 cells (AID 720678)
Procedure, shortened: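 Blue-channel (Ex/Em 405/460 nm) intensity measured in HEK293 cultures after overnight compound exposure at 37C; signal expressed relative to triamterene. Cells plated 2,000 per well in 10% dialyzed FBS medium and allowed 4-5 hr to attach.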

[9] = qHTS assay to test for compound auto fluorescence at 590 nm (red) in HEK293 cells (AID 720679)
Procedure, shortened: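 Red-channel autofluorescence (Ex/Em 540/590 nm; Rose Bengal sodium reference) was measured after overnight 37C, 5% CO2 exposure of attached HEK293 cells, 2,000 per well in medium with 10% dialyzed FBS.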

[10] = qHTS assay for small molecule disruptors of the mitochondrial membrane potential (AID 720635); note: potency is the fitted concentration of half-maximal effect
Procedure, shortened: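 Mitochondrial membrane potential tracked with Mito-MPS dye, red aggregates (ex 540/em 590 nm) against green monomers (ex 490/em 535 nm). Compound treatment 1 hr at 37C, dye 30 min in HepG2.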
% is set by controls: 0 for no effect and ±100 for the full control effect.

C=C(C)[C@@H]1CCC2=CCC[C@@H](C)[C@]2(C)C1
inactive: Potency [1] | Potency [2] | Potency [3] | Potency [4] | Potency [5] | outcome [6] | outcome [7] | Potency [8] | outcome [9]

CCCCCC[C@@H](O)C/C=C\CCCCCCCC(=O)OCC(O)CO (some centres not stated)
inactive: Potency [1] | Potency [2] | Potency [3] | Potency [4] | outcome [6] | Potency [8] | outcome [9]

O=c1[nH]c2ccc(Cl)cc2o1
inactive: Potency [1] | Potency [2] | Potency [3] | Potency [4] | Potency [5] | Potency [8] | outcome [9]

CCC=CC#N
inactive: Potency [1] | Potency [2] | Potency [3] | Potency [4] | Potency [5] | outcome [7] | Potency [8] | outcome [9]

CC(CO)CO
inactive: Potency [1] | Potency [2] | Potency [3] | Potency [4] | Potency [10] | outcome [6] | outcome [7] | Potency [8] | outcome [9]

CCCCOc1ccc(OCCCN2CCOCC2)cc1
inactive: Potency [1] | Potency [2] | Potency [3] | Potency [4] | Potency [5] | fluorescence, % of triamterene [8] -0.0611% [at 18.6 µM] | fluorescence, % of fluorescent control [9] -0.188% [at 18.6 µM]

Cc1cc2c(OCC(CNC(C)(C)C)OC(=O)c3ccccc3)cccc2[nH]1 (configuration not stated)
inactive: Potency [1] | Potency [2] | Potency [3] | Potency [4] | Potency [5] | outcome [6] | outcome [7] | Potency [8] | outcome [9]

CCOC(=O)[C@H](CCc1ccccc1)N[C@@H](C)C(=O)N(CC(=O)O)C1Cc2ccccc2C1
inactive: Potency [1] | Potency [2] | Potency [3] | Potency [4] | Potency [10] | outcome [6] | outcome [7] | Potency [8] | outcome [9]

O=C(/C=C/c1ccc(O)c(O)c1)O[C@@H]1C[C@@](OC(=O)/C=C/c2ccc(O)c(O)c2)(C(=O)O)C[C@@H](O)[C@@H]1O
inactive: Potency [1] | Potency [2] | Potency [3] | Potency [4] | outcome [6] | Potency [8] | outcome [9]

Brc1cc2ccccc2c2ccccc12
inactive: Potency [1] | Potency [2] | Potency [3] | Potency [4] | outcome [6] | outcome [7] | Potency [8] | outcome [9]

CCC(OCCCOC)OC(C)=O (configuration not stated)
inactive: Potency [1] | Potency [2] | Potency [3] | Potency [4] | outcome [6] | outcome [7] | Potency [8] | outcome [9]

CCC1CO1 (configuration not stated)
inactive: Potency [1] | Potency [2] | Potency [3] | Potency [4] | Potency [5] | Potency [10] | Potency [8] | outcome [9]

CCn1cc(C(=O)O)c(=O)c2cc(F)c(N3CCNCC3)cc21
inactive: Potency [1] | Potency [2] | Potency [3] | Potency [4] | Potency [5] | outcome [6] | outcome [7] | Potency [8] | outcome [9]

CCCC(=O)C(=O)O
inactive: Potency [1] | Potency [2] | Potency [3] | Potency [4] | Potency [10] | outcome [6] | outcome [7] | Potency [8] | outcome [9]

OC(CCN1CCCC1)(c1ccccc1)C1CCCCC1 (configuration not stated)
inactive: Potency [1] | Potency [2] | Potency [3] | Potency [4] | Potency [5] | fluorescence, % of triamterene [8] 0.0017% [at 18.6 µM] | fluorescence, % of fluorescent control [9] -0.0138% [at 18.6 µM]

CC(C)=CC(=O)C=C(C)C
inactive: Potency [1] | Potency [2] | Potency [3] | Potency [4] | outcome [6] | outcome [7] | Potency [8] | outcome [9]

CC(=O)Nc1ccc(C)cc1C
inactive: Potency [1] | Potency [2] | Potency [3] | Potency [4] | Potency [5] | outcome [6] | outcome [7] | Potency [8] | outcome [9]

CO[C@]1(NC(=O)CSC(F)F)C(=O)N2C(C(=O)O)=C(CSc3nnnn3CCO)CO[C@H]21
inactive: Potency [1] | Potency [2] | Potency [3] | Potency [4] | Potency [10] | outcome [6] | outcome [7] | Potency [8] | outcome [9]

C=C(C)CCCC(C)CCO (configuration not stated)
inactive: Potency [1] | Potency [2] | Potency [3] | Potency [4] | Potency [5] | outcome [6] | outcome [7] | Potency [8] | outcome [9]

O=C=Nc1cccc(C(F)(F)F)c1
active: Potency [10] 2150 nM
inactive: Potency [1] | Potency [2] | Potency [3] | Potency [4] | outcome [6] | outcome [7] | Potency [8] | outcome [9]

O=C(Cn1ccnc1[N+](=O)[O-])NCCO
inactive: Potency [1] | Potency [2] | Potency [3] | Potency [4] | Potency [5] | outcome [6] | outcome [7] | Potency [8] | outcome [9]

COc1ccccc1Oc1c(NS(=O)(=O)c2ccc(C(C)(C)C)cc2)nc(-c2ncccn2)nc1OCCO
inactive: Potency [1] | Potency [2] | Potency [3] | Potency [4] | Potency [5] | outcome [6] | outcome [7] | Potency [8] | outcome [9]

CC(C)C[C@H](NC(=O)[C@H](CCc1ccccc1)NC(=O)CN1CCOCC1)C(=O)N[C@@H](Cc1ccccc1)C(=O)N[C@@H](CC(C)C)C(=O)[C@@]1(C)CO1
active: Potency [1] 66.8 nM | Potency [2] 106 nM | Potency [3] 335 nM | Potency [4] 211 nM
inactive: Potency [5] | outcome [6] | outcome [7] | Potency [8] | outcome [9]

COc1cc(Nc2c(C#N)cnc3cc(OCCCN4CCN(C)CC4)c(OC)cc23)c(Cl)cc1Cl
inactive: Potency [2] | outcome [6] | outcome [7] | Potency [8] | outcome [9]
active: Potency [1] 11900 nM | Potency [3] 26600 nM | Potency [4] 29800 nM | Potency [10] 376 nM

C(=C\c1ccccc1)/c1ccccc1
inactive: Potency [1] | Potency [2] | Potency [3] | Potency [4] | Potency [5] | outcome [6] | Potency [8] | outcome [9]

CC(=O)Nc1cc(S(=O)(=O)O)cc2cc(S(=O)(=O)O)c(N=Nc3ccccc3)c(O)c12
active: Potency [4] 30600 nM
inactive: Potency [1] | Potency [2] | Potency [3] | outcome [6] | outcome [7] | Potency [8] | outcome [9]
